Results filed as inconclusive are left out. Unmarked numbers belong to inactive results. Activity calls are given as the source filed them. Calls follow the shape of the dose curve; as a rule, active = well fitted cell-killing curve with a large enough effect; inconclusive = small, poorly fitted or top-dose-only effect; inactive = flat fitted curve, though single readings scatter. Numbered stars: 1 amine (or outer) side, 2 acyl side, 3 side chain; on linkers, the order of the positions; unused ones are H or OH. Square brackets hold non-standard residues; d marks the D form. Peptide text beside a SMILES is read from it. ξ: configuration not given here. X4 = O=C(C1CC2(c3ccc(O)cc3)c3ccccc3NC2N1[*:1])[*:2]; ξW = NC(Cc1c[nH]c2ccccc12)C(=O)O; ξY = NC(Cc1ccc(O)cc1)C(=O)O
assay: Panc-1005 Cancer Cell Toxicity qHTS against the NCATS CANVASS Library (AID 1347349); details: Panc-1005 viability, CellTiter-Glo luminescence, 72 h; series mostly up to 38.3 µM; activity change, negative = cytotoxicity: at the top concentration; also: nearly all actives have a fitted effect of over 60% in size
Description: Natural products and their derivatives continue to be wellsprings of nascent therapeutic potential. However, many laboratories have limited resources for biological evaluation, leaving their previously isolated or synthesized compounds largely or completely untested. To address this issue, the Canvass library of natural products was assembled (https://tripod.nih.gov/canvass), in collaboration with academic and industry researchers, for quantitative high-throughput screening (qHTS) across a diverse set of cell-based and biochemical assays. The pure (>85% purity by liquid chromatography/mass spectrometry [LC/MS]) Canvass library of 346 natural products were submitted by 45 academic laboratories and companies around the world. We collected pure natural products to circumvent deconvolution and structure elucidation due to time and resource limitations. The library was formatted into 1536-well plates and evaluated in 50 qHTS (in an 11-pnt concentration series) bioassays with broad scope of disease-relevant mechanisms. The resulting data set from 50 different assays was then systematically analyzed to identify overall trends and specific natural products with interesting biological activities. Reported herein are the results of each individual qHTS and their corresponding assay protocol. National Center for Advancing Translational Sciences (NCATS), Rockville, MD National Institute of Health (NIH), Bethesda, Maryland
Cancer Cell Toxicity protocol for cell lines COV-362, OV-KATE, OV-SAHO, UWB1.289, UWB1.289-WTBRCA1, HEK-293, HPAF-II, Panc-1005, SW1088, or U-118MG. 1. In a 1536 well, white solid bottom tissue culture plates (Corning 7494), corresponding cells (COV-362, OV-KATE, OV-SAHO, UWB1.289, UWB1.289-WTBRCA1, HEK-293, HPAF-II, Panc-1005, SW1088, or U-118MG) were dispensed in each well at a final concentration of 1000 cells / well (6uL volume) using the Multidrop Combi (Thermo Fisher Scientific) dispenser. 2. The plates were incubated for 4 hours at 37 degrees C/5% CO2/95% Rh. 3. Compounds were pin transferred (~23nL volume) via Wako Pin-tool (Wako Automation, Richmond VA) equipped with a 1536 pin head. The assay plates were treated with compounds in an 11-pnt concentration series with a final concentration range of […] to 85uM. 4. Bortezomib was used as a single dose control (0.5mM column 4, rows 1 - 32) at a final concentration of 1.9uM and as a 16pnt titration (1mM; 1:2 dilution; 16-points; n = 2; column 3, rows 1 - 32) with final concentration range of 0.1nM - 3.8uM. 5. The assay plates were incubated for 72 hours at 37 degrees C/5% CO2/95% Rh. 6. 3uL CellTiter-Glo detection reagent was then added to the plates (columns 2 - 48, rows 1 - 32) and incubated at room temperature for additional 15min. 7. Luminescence signal was acquired via the ViewLux plate reader (PerkinElmer) using a clear filter, 2 second exposure and 2x binning settings.
% is scaled to controls: 0 for no effect and ±100 for the full control effect; potency is read from the fitted curve at half-maximal effect.

Structure (SMILES) | Potency | activity change, negative = cytotoxicity
CC(C)=CCC/C(C)=C/Cc1c(O)c(CC=C(C)C)c(O)c2c(=O)c3cc(O)ccc3oc12 | 14.9 µM (active) | 
C[C@@H]1C(=O)[C@]23CC[C@H]1C[C@]21O[C@H]2C(C)(C)C=CC(=O)[C@@]23COC1=O |  | -9.16%
O=C(O)[C@@]12CO[C@@]3(O)C4CCN(CC[C@H]31)[C@H]4c1c2[nH]c2ccccc12 |  | -11.6%
C=C[C@]1(C)CC[C@@H]([C@H](C)C(=O)OCC)O1 |  | -12.7% [at 22.9 µM]
O=C(O)CC1OC(=O)c2c(O)cccc21 (stereo not given) |  | 5.09%
CC(=O)O[C@H]1CC[C@@]2(C)C(CC[C@]3(C)C2CC=C2C4CC(C)(C)CC[C@]4(C)CC[C@]23C)C1(C)C (stereo not given in full) |  | -0.494%
CS/C=C/C(N)=O |  | 7.44%
O=C(O)CC1OCc2c(O)cccc21 (stereo not given) |  | 1.76%
C=C[C@@]1(C)CC[C@@H]([C@H](C)C(=O)/C=C/C(C)C)O1 |  | 0%
O=C(OC1Cc2c(O)cc(O)cc2OC1c1cc(O)c(O)c(O)c1)c1cc(O)c(O)c(O)c1 (stereo not given) | 18.8 µM (active) | 
C=CC(=C)CC[C@]1(C)[C@H]2C[C@H](OC(=O)C(C)CC)C=C3[C@H](OC(C)=O)O[C@H](OC(C)=O)[C@@]32[C@H](OC)C[C@@H]1C (stereo not given in full) | 2.17 µM (active) | 
CC1C(=O)C23CCC1C[C@@]21O[C@H]2C(C)(C)C=CC(=O)[C@@]23COC1=O (stereo not given in full) |  | 5.34%
C=C1/C=C\C(CCC)=C\c2csc(n2)C(C)NC(=O)C[C@@]2(CC(=O)O)CCC(=C)[C@H](C1)S2 (stereo not given in full) |  | -0.24%
CC[C@@H]1C[C@@]2(CC)OC(=O)[C@@]3(CC)OC(=O)[C@@H]1[C@@H]23 |  | 3.23%
O=C1c2c(O)cc(O)cc2O[C@@H](c2ccc(O)cc2)[C@@H]1c1c(O)cc(O)c2c(=O)cc(-c3ccc(O)c(O)c3)oc12 |  | -2.41%
CCC[C@@H](C)/C=C(\C)[C@H](O)[C@H](C)/C=C/CC[C@@H](O)[C@H](C)[C@H](O)[C@H](C)[C@H](O)[C@H](C)[C@H]1O[C@H]([C@H](C)C(=O)O)CC[C@@H]1C | 4.21 µM (active) | 
COC1C(O)C(OC(N)=O)C(Oc2ccc3c(O)c(NC(=O)c4ccc(O)c(CC=C(C)C)c4)c(=O)oc3c2C)OC1(C)C (stereo not given) |  | 0%
CNc1ccc(Cl)cc1C(=O)OC[C@]1(C)[C@H]2CC[C@]3(C)[C@@H](C[C@@H](OC)[C@H](C)[C@H]3C3=C(O)C(=O)OC3O)[C@]2(C)CC[C@H]1O (stereo not given in full) |  | -13.3%
CO[C@@H]1C[C@@H](C[C@H]2CC[C@H](C)[C@H]([C@@H](C)C(=O)O)O2)O[C@]2(O[C@](C)([C@H]3CC[C@@](C)([C@@H]4O[C@@H]([C@H]5O[C@](C)(O)[C@H](C)C[C@@H]5C)C[C@@H]4C)O3)C[C@H]2C)[C@@H]1C | 3.75 µM (active) | 
C/C(=C\[C@H](C)C(=O)CCCC1CC(=O)NC(=O)C1)[C@@H]1OC(=O)/C=C/CC/C=C/C[C@@H](O)[C@@H]1C | 1.88 µM (active) | 

Structure (SMILES) | Potency | activity change, negative = cytotoxicity
CCCCCCCCCCCCCCC[C@H](O)C[C@@H](O)C[C@@H](O)C[C@@H](O)C[C@@H](O)C[C@H]1CC=CC(=O)O1 | 1.88 µM (active) | 
CCC1=C2CCCN3C(=O)O[C@H]([C@H]1OC(C)=O)[C@H]23 |  | 8.96%
C=C1C[C@@]23C=CC(=O)[C@@](C)(CCCC(C)C(=O)O)[C@@H]2C[C@@H]1CC3 (stereo not given in full) |  | 12%
C[C@]12CC[C@]3(C1)[C@H](CC2=O)CC(OC(=O)c1ccccc1)[C@H]1[C@@](CO)(C(=O)O)CCC[C@@]13C (stereo not given in full) |  | -5.44%
C[C@@]12C[C@@H](C[C@H]3C(=O)O[C@@H](c4ccoc4)[C@H](OC(=O)c4ccccc4)[C@@H]31)OC2=O |  | 2.25%
OCc1ccc2ocnc2c1 |  | -1.34%
CC[C@H](C)[C@H](NC(=O)C(Cc1ccc(O)cc1)NC(=O)C(Cc1c[nH]c2ccccc12)NC(=O)[C@H](C)N)C(=O)N1C(C(=O)NC(Cc2ccc(O)cc2)C(=O)O)CC2(c3ccc(O)cc3)c3ccccc3NC12 (stereo not given in full) (H-A[ξW][ξY]I[X4][ξY]-OH) |  | -18.9%
COc1ccc([C@@H]2c3cc(OC)c(OC)cc3C(=O)[C@H](C)C2C)cc1OC (stereo not given in full) |  | 1.86% [at 7.64 µM]
C[C@@]12CCC[C@@](C)(C(=O)O)[C@H]1C[C@@H](O)[C@]13C[C@H]4C[C@H](O[C@@]4(C)C1)[C@@H]23 |  | -10.9%
C=C1C(=O)O[C@H]2[C@H]1CC/C(CO)=C\CC[C@@]1(C)O[C@@H]21 | 10.6 µM (active) | 
CC1(C)[C@H](Br)CC[C@]23C[C@]4(C)C(=O)CC12C[C@H]34 |  | -9.72%
CO[C@@H]1[C@H](O)[C@@H](C)O[C@@H](OC[C@@H]2C(C)OC(=O)/C=C/[C@H](C)C(O[C@@H]3O[C@H](C)CC4(OC(=O)O[C@@H]4C)C3O)[C@@H](C)CC(C)C(=O)CC[C@H]3OC23)[C@@H]1OC (stereo not given in full) |  | 2.97%
C/C=C/c1cc(OC)c2c(c1)[C@@H](C)[C@H](c1ccc(O)c(OC)c1)O2 |  | -9.53%
CC1(C)CCC[C@]2(C)[C@@H]1CC[C@@]13C[C@@H](CC[C@H]12)C(C)(O)C3 (stereo not given in full) |  | 28.3%
C=C[C@]1(C)CC[C@@H]([C@H](C)C(=O)/C=C/C(C)C)O1 |  | -8.94%
CC(=O)O[C@@H]1C=C2C(=O)OC[C@]2(O)[C@@]2(C)CCCC(C)(C)[C@H]12 | 6.68 µM (active) | 
C=C1C(=O)O[C@H]2C[C@H](C)[C@@H]3CC(=O)C(C)=C3[C@H](O)[C@H]12 | 18.8 µM (active) | 
CC1(C)C=Cc2c(ccc3c2OC[C@@H](c2ccc(O)cc2O)C3)O1 |  | -11.6%
C1=C2CCCN[C@@H]2[C@@H]2CCN3CCCC[C@@H]3[C@H](C1)C2 |  | 1.31%
CN1CC[C@]2(c3cccc4c3N[C@@H]3N(C)CC[C@]43[C@@]34CCN(C)[C@@H]3Nc3ccccc34)c3ccccc3N[C@H]12 | 16.8 µM (active) | 

Reference: PubChem BioAssay (NCATS)
